Screening results as filed in PubChem.
Sampled rows, rich in hits. Any-hit rate of the full collection: about 1.7%.
GLP-1R agonist: activates the human GLP-1 receptor. HEK293 GLP-1R CRE-luciferase, luminescence, 4-6 h; cells express a hypersensitive GLP-1R form. 0.007% of 380,000 active. Potency, µM (series often up to 45.6 µM), without a hit: at the top dose activation, actives largely listed as activators; further: potency means the concentration at half of the fitted maximal effect; % of control where 0% means no effect
HEK293 tox: cytotoxicity counter-screen for GLP-1 receptor inverse agonists; AID 624418; HEK293 cAMP-luciferase reporter cells, luminescence, 24 h; Potency, µM (doses to about 38.3 µM), for the others: at the top dose activity change, negative = inhibition, most hits filed as inhibitors; 0.13% of 410,000 active;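 further: loss of luciferase light is scored as toxicity; potency means the concentration at half of the fitted maximal effect; on the % scale 0 is the no-effect control and ±100 the full control effect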
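To flag toxic compounds, the library was rerun on cells for 24 hr at 37 deg C and 5% CO2. Viability-linked luminescence was captured 12 min after adding luciferase detection reagent.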
GLP1R inv ag: acts as inverse agonist at human GLP-1 receptor; Potency, µM (titrated, usually from 38.3 µM), for the others: at the top dose activity change, negative = inhibition, actives largely listed as inhibitors; HEK293 GLP-1R CRE-luciferase, luminescence, 24 h; GLP-1R form is constitutively active; AID 624417; P43220; 1.6% of 410,000 active; further: potency means the concentration at half of the fitted maximal effect; on the % scale 0 is the no-effect control and ±100 the full control effect; nearly all actives have a fitted effect of over 55% in size
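Constitutively active GLP-1R drives a cAMP-responsive luciferase in stably transfected HEK293 cells; test compounds are added after overnight (12 h) attachment and left 24 hr, and signal loss in luminescence marks inhibition.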
PTHR1 ag: activates the human parathyroid hormone receptor PTHR1; Q03431; HEK293 GP2 PTHR1 cells, GloSensor cAMP luminescence, 1 h; Potency, µM (series often up to 115 µM), for inactives: at the top dose activation, usual class: activators; 0.075% of 410,000 active; AID 743266; further: potency means the concentration at half of the fitted maximal effect; nearly all actives have a fitted effect of over 55% in size
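HEK-293-derived GP2 cells expressing PTHR1 and a GloSensor cAMP reporter, 3,000/well, plated overnight, given luciferin plus IBMX (each 0.5 mM as added) for 1 h at 37 °C, then compound for 1 h at 37 °C. Luminescence was read after 15 min at room temperature.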
IDH1 R132H inh: inhibitors of human mutant IDH1 R132H | O75874 | AID 602179 | Potency, µM (highest dose often 76.6 µM), inactives show top-dose activity change, negative = inhibition, usual class: inhibitors | IDH1-R132H enzyme, NADPH consumption, diaphorase/resazurin fluorescence | 0.093% of 390,000 active; further: potency means the concentration at half of the fitted maximal effect; on the % scale 0 is the no-effect control and ±100 the full control effect; nearly all actives have a fitted effect of over 65% in size
Target sequence (O75874 whole entry R132H, stated change not applied): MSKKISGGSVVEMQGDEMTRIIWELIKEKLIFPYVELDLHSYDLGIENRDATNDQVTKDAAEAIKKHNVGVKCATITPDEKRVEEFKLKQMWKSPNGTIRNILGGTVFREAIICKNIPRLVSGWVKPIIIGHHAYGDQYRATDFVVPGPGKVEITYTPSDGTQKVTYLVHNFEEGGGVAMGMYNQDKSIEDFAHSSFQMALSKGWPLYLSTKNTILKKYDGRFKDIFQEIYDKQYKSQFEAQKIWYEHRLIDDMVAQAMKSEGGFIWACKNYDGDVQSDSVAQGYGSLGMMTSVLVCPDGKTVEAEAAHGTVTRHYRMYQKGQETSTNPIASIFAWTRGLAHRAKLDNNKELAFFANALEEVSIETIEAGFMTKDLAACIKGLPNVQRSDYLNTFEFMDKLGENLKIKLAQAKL
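IDH1-R132H (0.5 ug/mL dispensed) in pH 7.5 Tris buffer was preincubated 30 min with compound, then given a substrate mix of 0.016 mM NADPH and 2 mM alpha-KG for 80 min at room temperature; remaining NADPH was read by diaphorase/resazurin fluorescence.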
LDHA inh: inhibitors of human lactate dehydrogenase A. P00338. purified LDHA, NADH/diaphorase-resazurin fluorescence; stronger effect = lower value. activity change, % (values are at about 110 or 230 µM). 0.15% of 480,000 active; in the data active means activity change below about -30%; inconclusive means mostly about -25% to -30%;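 further: plate controls were DMSO wells for no effect and wells without enzyme for full effect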
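Remaining NADH was detected by diaphorase (0.133 mg/mL) converting 37 µM resazurin to fluorescent resorufin, read at 0 and 20 minutes. The preceding 5-minute room-temperature reaction used 2 nM LDHA, 0.2 mM sodium pyruvate and 0.06 mM NADH at pH 7.4.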
* hit, by the source's call; i = inactive; ? = inconclusive; . = not tested or not shown. Unless noted, the call rests on the fitted dose curve; in most records, active means well fitted curve in the direction sought with a large enough effect; inconclusive means small, poorly fitted or top-dose-only effect, or another doubt; inactive means no such curve, though single readings can be large; an effect the other way counts as inactive or inconclusive.

SMILES	GLP-1R agonist	HEK293 tox	GLP1R inv ag	PTHR1 ag	IDH1 R132H inh	LDHA inh
O=C1[C@H]2[C@@H](c3ccc(C(F)(F)F)cc3)N[C@]3(CCCN(Cc4ccc(C(F)(F)F)cc4)C3=O)[C@H]2C(=O)N1Cc1ccccc1	-4%	3%	4.5µM*	-20%	14%	0
COc1ccc(Br)cc1/C=C/C(=O)c1ccc(NC(C)=O)cc1	-38%	-11%	5µM*	-18%	-5%	2
C=C(CC1([C@@H](NP(=O)(c2ccccc2)c2ccccc2)[C@H]2C[C@@H]2CCCC)CC1)c1ccccc1	1%	9%	2.5µM*	-68%	11%	-2
CCc1ccc(NC(=O)CCn2cnc3onc(-c4ccccc4Cl)c3c2=O)cc1	.	.	.	.	.	9
Cc1c(C(=O)N2c3ccccc3CC2C)oc2ccccc12 (stereo unspecified)	-3%	-16%	10µM*	-84%	6%	0
Cc1cccc2cc3c(nc12)SC(=NCC1CCCO1)N(Cc1ccco1)C3 (stereo unspecified)	-18%	?	?	i	-4%	-3
O=C(O)C1C2C=CC(O2)C1C(=O)Nc1cc(OCC(F)(F)F)cc(OCC(F)(F)C(F)F)c1 (stereo unspecified)	.	.	.	.	.	5
Cc1nn(Cc2ccc(Cl)cc2Cl)c(C)c1NC(=O)c1sc2ccccc2c1Cl	-10%	0%	3%	-24%	0%	-6
O=C(OCc1ccccc1)c1cc(Cl)c[nH]1	.	.	.	.	.	-7
CC(=O)N/N=C\c1ccccc1OC/C=C/c1ccccc1	-23%	-1%	7%	-36%	3%	-10
CN1CCN(CC2(O)CCN(S(=O)(=O)c3ccc(Cl)cc3)CC2)CC1	4%	15%	0.89µM*	i	-2%	-9
NC(=O)c1ccc(NC(=O)c2ccc3nc(-n4cccc4)sc3c2)cc1	.	.	.	.	.	5
N=c1c(S(=O)(=O)c2ccc(Cl)cc2)cc2c(=O)n3ccccc3nc2n1CC1CCCO1 (stereo unspecified)	0%	4%	3%	-41%	4%	-11
COc1ccc(N2CCN(CC(O)COc3ccc(C(C)C)c(C)c3)CC2)cc1 (stereo unspecified)	.	?	13µM*	-21%	-6%	10
O=C1[C@H]2[C@@H](c3ccc(C(F)(F)F)cc3)N[C@]3(CCCN(Cc4ccccc4)C3=O)[C@H]2C(=O)N1Cc1ccccc1	-6%	0%	11µM*	-30%	-2%	-3
CC(Cl)C(=O)NC1CCCCC1C (stereo unspecified)	.	.	.	.	.	1
COc1cccc(-n2c(SC)nnc2-c2c[nH]c3ccccc23)c1	-5%	2%	7%	-86%	19%	1
Cc1ccc2nc3c(nc2c1C)CCCC3	10%	12%	15%	i	0%	-3
O=C(NCC1(c2ccccc2)CCCC1)c1ccccc1	16%	0%	?	-18%	11%	-6
O=C(NC1CCCC1)C(c1ccccc1F)N(C(=O)c1ccco1)C1CCCC1 (stereo unspecified)	-9%	-16%	?	i	-2%	-3
O=C(NCCc1cccs1)c1ccc(Cl)cc1	-1%	-8%	10µM*	-56%	4%	-10
COc1ccc(N(CC(O)Cn2c3ccccc3c3ccccc32)S(=O)(=O)c2ccccc2)cc1 (stereo unspecified)	-9%	10%	11µM*	i	3%	0
CCCn1c(COc2ccccc2OC)nc2ccccc21	-11%	-14%	10µM*	i	8%	-2
Brc1ccc(CN2CCSCC2)cc1	0%	-9%	0%	?	1%	-30*
CN1CCN(C(=O)c2ccc3nc(-c4ccccc4)c(-c4ccccc4)nc3c2)CC1	7%	3%	-29%	i	1%	-6
CCC(C)NC(=S)Nc1ccc2nc(N3CCN(CC)CC3)cc(C)c2c1 (stereo unspecified)	-1%	?	3.5µM*	4%	-4%	-1
